Test [1] can be described thus: TOX21_p53_BLA_p2_viability: Viability Assessment in the Tox21 HCT-116 p53 Agonism Beta-lactamase Assay, Phase 2 (AID 2283591).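 Note: actives lower the ATP signal meaning cytotoxicity.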 A digest of the protocol: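 HCT116 p53-bla cells, 4000/well, dosed after 5 h plating (217-fold dilution of DMSO stocks) and incubated 16 h at 37C. Viability taken as cellular ATP by CellTiter-Glo luminescence after 30 min RT; signal loss marks cytotoxicity.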

Test [2] deals with Cellular tumor antigen p53 (Homo sapiens) (UniProt P04637). Briefly: TOX21_p53_BLA_p2_ratio: Tox21 HCT-116 p53 Agonism Beta-lactamase Assay, Ratio, Phase 2 (AID 2283592). A digest of the protocol:
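An inducible beta-lactamase reporter in HCT116 cells signals p53 pathway activation. After 16 h chemical exposure at 37C, cells load CCF4-AM substrate for 2 h at room temperature; activity is the cleaved/uncleaved emission ratio relative to DMSO.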

Test [3] in a line: TOX21_p53_BLA_p3_viability: Viability Assessment in the Tox21 HCT-116 p53 Agonism Beta-lactamase Assay, Phase 3 (AID 2283593).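 Note: cells exposed to compound for 16 h before reading.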 The method in brief:
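HCT116 cells, 4000/well, dosed 5 h after plating by pin transfer (217-fold dilution from DMSO stock) and incubated 16 h at 37C, 5% CO2. Viability read as ATP luminescence with CellTiter-Glo after 30 min at room temperature.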

Test [4] deals with Cellular tumor antigen p53 (Homo sapiens) (UniProt P04637). Briefly: TOX21_p53_BLA_p3_ratio: Tox21 HCT-116 p53 Agonism Beta-lactamase Assay, Ratio, Phase 3 (AID 2283596). The method in brief: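 HCT116 p53-bla cells (4000/well) given compound in DMSO (217-fold dilution) after 5 h, incubated 16 h at 37C. CCF4-AM substrate 2 h at room temperature; 460/530 nm emission ratio, gain fitted against DMSO.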

Test [5] has the same target. Briefly: TOX21_p53_BLA_p5_ratio: Tox21 HCT-116 p53 Agonism Beta-lactamase Assay, Ratio, Phase 5 (AID 2283599). The method in brief: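 HCT-116 p53-bla cells (4000/well) plated 5 h, dosed with compound (217-fold DMSO dilution) for 16 h at 37 C; CCF4-AM substrate 2 h at room temperature. Activity is the 460/530 nm emission ratio (405 nm excitation), fitted in gain-of-signal direction versus DMSO.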

A short description of test [6]: TOX21_p53_BLA_p5_viability: Viability Assessment in the Tox21 HCT-116 p53 Agonism Beta-lactamase Assay, Phase 5 (AID 2283600). A digest of the protocol: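 Counter-readout for cytotoxicity: ATP-dependent luminescence from CellTiter-Glo, read in the beta-lactamase wells after 30 min at RT, following a 16 h compound exposure at 37C.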
A short description of test [7]: TOX21_p53_BLA_p4_viability: Viability Assessment in the Tox21 HCT-116 p53 Agonism Beta-lactamase Assay, Phase 4 (AID 2283597).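 Note: hits lower the luminescence signal meaning cytotoxicity.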 A digest of the protocol:
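Compound exposure of HCT116 cells lasts 16 h at 37C, 5% CO2, with DMSO stocks diluted 217-fold. Cellular ATP is then quantified by CellTiter-Glo luminescence after 30 min at room temperature.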

Test [8] deals with Cellular tumor antigen p53 (Homo sapiens) (UniProt P04637). Briefly: TOX21_p53_BLA_p4_ratio: Tox21 HCT-116 p53 Agonism Beta-lactamase Assay, Ratio, Phase 4 (AID 2283601). The method in brief: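 HCT-116 p53 beta-lactamase reporter cells (4000/well) preincubated 5 h, then compound (217-fold dilution of DMSO stock) for 16 h at 37C. CCF4-AM substrate added 2 h at room temperature; 460/530 nm emission ratio fitted upward versus DMSO.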

Test [9] deals with Thyroid hormone receptor alpha (Rattus norvegicus) + Thyroid hormone receptor beta (Rattus norvegicus) (UniProt P18113+P63059). The experiment in a line: TOX21_TR_LUC_GH3_Antagonist_Followup: Tox21 GH3 Thyroid Hormone Receptor Antagonism Luciferase Follow-Up Assay (AID 2283942). The method in brief:
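Antagonist mode: GH3 cells seeded 1,500/well, compounds at 15 concentrations (92 uM to 5nM final) plus T3 at 1.0 nM final, 24 h at 37C. Luciferase read with ONE-Glo after 30 min at room temperature.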

Another test addresses THRA (gene 7067) (UniProt P10827). Briefly: TOX21_TRA_COA_Antagonist_Followup_ratio: Tox21 Thyroid Hormone Receptor alpha Antagonism through Coactivator Recruitment Follow-Up Assay, Ratio (AID 2283953). A digest of the protocol: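 This follow-up to the GH3 luciferase screen checks specificity in a cell-free format. It measures SRC-2 coactivator peptide binding to TRα LBD by TR-FRET and scores loss of ratio signal relative to DMSO.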

The nature of test [10]: TOX21_TRB_BLA_Antagonist_Followup_viability: Viability Assessment in the Tox21 Thyroid Hormone Receptor beta Antagonism Beta-lactamase (BLA) Follow-Up Assay (AID 2283961). The method in brief:
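Cytotoxicity is measured in parallel with the antagonist-mode TRβ beta-lactamase screen, using ATP-coupled luciferase luminescence. Engineered HEK293T cells are treated for 18 h with 11-point compound series in triplicate.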

In the next test the target is THRB (gene 7068) (UniProt P10828). The experiment in a line: TOX21_TRB_COA_Antagonist_Followup_ratio: Tox21 Thyroid Hormone Receptor beta Antagonism through Coactivator Recruitment Follow-Up Assay, Ratio (AID 2283967). A digest of the protocol: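 Cell-free TR-FRET: GST-TRb LBD (5.0 nM) with fluorescein-SRC-2 peptide (200 nM) and Tb anti-GST antibody (2 nM), 0.10% BSA. 520:495 nm emission ratio normalized to DMSO (0%) and T3 (100%).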

A short description of test [11]: TOX21_TR_RXR_BLA_Antagonist_Followup_viability: Viability Assessment in the Tox21 Thyroid Hormone Receptor beta Retinoid X Receptor alpha (RXRa) Antagonism Beta-lactamase (BLA) Follow-Up Assay (AID 2283979). The method in brief:
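RXRa-bla HEK293T cells (2,500/well, phenol red-free DMEM, 2% charcoal-stripped FBS) were attached 5 h, then exposed to compounds at 11 concentrations in triplicate for 16 h at 37C. Viability measured by CellTiter-Glo ATP luminescence, bidirectional fitting versus DMSO.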

The structures appear in SMILES notation. Inconclusive results are not listed. Active and inactive are the calls of the source. Rule for the calls: active = hit-call score of the fitted dose curve at least 0.9, where 1 is the maximum; inconclusive = response in the unintended direction; inactive = score below 0.9.

Sequence of Cellular tumor antigen p53 (Homo sapiens) (P04637 whole entry, looked up): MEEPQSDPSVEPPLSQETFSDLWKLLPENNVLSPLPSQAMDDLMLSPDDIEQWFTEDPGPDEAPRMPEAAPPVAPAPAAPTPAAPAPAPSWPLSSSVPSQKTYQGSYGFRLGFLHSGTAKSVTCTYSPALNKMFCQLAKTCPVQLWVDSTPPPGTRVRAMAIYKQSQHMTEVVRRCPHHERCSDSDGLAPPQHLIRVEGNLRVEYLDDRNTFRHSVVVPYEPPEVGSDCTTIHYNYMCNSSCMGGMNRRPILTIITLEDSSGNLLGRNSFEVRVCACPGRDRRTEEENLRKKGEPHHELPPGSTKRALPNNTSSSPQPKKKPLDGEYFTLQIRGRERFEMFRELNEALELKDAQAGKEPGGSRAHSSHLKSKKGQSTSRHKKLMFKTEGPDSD
Sequence of THRB (gene 7068) (P10828 whole entry, looked up, the tested form may be a part): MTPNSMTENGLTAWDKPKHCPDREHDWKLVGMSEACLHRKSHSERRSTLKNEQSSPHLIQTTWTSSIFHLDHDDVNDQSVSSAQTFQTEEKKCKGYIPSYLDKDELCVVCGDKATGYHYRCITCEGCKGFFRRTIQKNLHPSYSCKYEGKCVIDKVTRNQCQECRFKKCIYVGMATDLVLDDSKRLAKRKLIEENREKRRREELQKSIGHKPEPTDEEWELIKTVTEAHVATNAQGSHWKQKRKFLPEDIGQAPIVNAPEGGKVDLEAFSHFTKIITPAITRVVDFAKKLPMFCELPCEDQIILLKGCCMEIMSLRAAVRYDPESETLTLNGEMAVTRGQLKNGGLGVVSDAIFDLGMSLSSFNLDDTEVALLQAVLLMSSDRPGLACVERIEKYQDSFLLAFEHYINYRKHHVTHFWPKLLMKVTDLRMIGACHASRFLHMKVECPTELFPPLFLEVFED
Sequence of THRA (gene 7067) (P10827 whole entry, looked up, the tested form may be a part): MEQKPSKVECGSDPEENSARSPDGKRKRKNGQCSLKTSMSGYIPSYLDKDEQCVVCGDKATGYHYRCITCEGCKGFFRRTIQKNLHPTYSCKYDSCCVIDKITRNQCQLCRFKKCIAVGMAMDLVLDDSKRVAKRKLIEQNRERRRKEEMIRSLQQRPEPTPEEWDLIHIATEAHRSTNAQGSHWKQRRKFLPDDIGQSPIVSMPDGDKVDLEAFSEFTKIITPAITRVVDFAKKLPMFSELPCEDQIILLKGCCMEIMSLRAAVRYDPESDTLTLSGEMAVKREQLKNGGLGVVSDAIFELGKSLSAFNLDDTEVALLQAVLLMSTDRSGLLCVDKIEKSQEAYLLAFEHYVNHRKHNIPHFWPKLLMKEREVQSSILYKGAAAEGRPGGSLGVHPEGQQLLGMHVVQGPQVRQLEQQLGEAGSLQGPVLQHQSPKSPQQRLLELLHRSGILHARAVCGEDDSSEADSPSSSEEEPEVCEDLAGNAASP

For the compound `C[C@H](NCCc1ccc(O)cc1)[C@H](O)c1ccc(O)cc1`, the outcome in test [1], in test [2], in [3], in test [4] and in [5] was inactive.

Take `CN1CC(O)c2cc(N=NC(N)=O)c(O)cc21` (stereo unspecified): the compound was called inactive in [1], in test [2], in test [3], in test [4], in [5] and in [6].

As to `CC(=O)Oc1ccc(C(=C2CCCCC2)c2ccc(OC(C)=O)cc2)cc1`, the outcome in test [1], in test [2], in test [3], in test [4], in test [7] and in test [8] was inactive.

For `CCCn1cnc2c1c(=O)n(CCCCC(C)=O)c(=O)n2C`, the outcome in test [1], in [2], in [3], in test [4], in test [5] and in test [6] was inactive.

`Cc1ncc([N+](=O)[O-])n1CC(C)O` (stereo unspecified): the compound was called inactive in test [1], in [2], in test [3], in test [4], in test [5] and in [6].

Consider `NC(N)=NCc1cccc(I)c1`, for which the result in test [1], in [2], in test [3], in test [4], in [7] and in test [6] was inactive. The outcome (in test [8]; in [9]; with THRA (gene 7067); in test [10]; with THRB (gene 7068); in test [11]) was inactive.

In the case of `CC(Cl)=CCCl`, the result in test [1], in test [2], in [3], in test [4], in test [7] and in test [8] was inactive.

Consider `CCN[C@@H]1C[C@H](N)[C@@H](OC2OC(CN)=CCC2N)[C@H](O)[C@H]1O[C@H]1OC[C@](C)(O)[C@H](NC)[C@H]1O` (stereo partly specified), for which the outcome in test [1], in test [2], in test [3], in test [4], in [5] and in [6] was inactive. In addition, the result in [8] was inactive.

`CCCCCCCCCCOc1cc2c(=O)c(C(=O)OCC)c[nH]c2cc1OCC`: the compound was classed as inactive in [1], in [2], in test [3], in test [4], in test [5] and in test [6]. Moreover, the result in test [8] was inactive.

`CCCCc1nc(Cl)c(CO)n1Cc1ccc(-c2ccccc2-c2nn[nH]n2)cc1`: the result in [1], in [2], in test [3], in [4], in test [5] and in test [6] was inactive. Also, the outcome in [8] was inactive.

In the case of `CCCCCCCCSCC`, the call in test [1], in test [2], in test [3], in test [4], in test [5] and in test [6] was inactive. Moreover, the outcome in test [8] was inactive.

Turning to `O=C(CCBr)N1CCN(C(=O)CCBr)CC1`, the call in test [1], in test [2], in [3], in test [4], in [5] and in test [6] was inactive. Further, the outcome in test [8] was inactive.

Consider `CCCCCCCCCCCCCCNCCO`, for which the call in test [1], in test [2], in test [3], in [4], in [5] and in test [6] was inactive.

On to `CC(C)C[C@H](NC(=O)[C@@H](COC(C)(C)C)NC(=O)[C@H](Cc1ccc(O)cc1)NC(=O)[C@H](CO)NC(=O)[C@H](Cc1c[nH]c2ccccc12)NC(=O)[C@H](Cc1cnc[nH]1)NC(=O)[C@@H]1CCC(=O)N1)C(=O)N[C@@H](CCCN=C(N)N)C(=O)N1CCC[C@H]1C(=O)NNC(N)=O`, for which the result in test [1], in [2], in test [3], in test [4], in test [5] and in [6] was inactive. Besides, the outcome in test [8] was inactive.

As to `CCn1cc(C(=O)O)c(=O)c2cnc(N3CCCC3)nc21`, the outcome in [1], in [2], in test [3], in test [4], in test [5] and in [6] was inactive.

For the compound `CCOC(=O)C1=C(C)NC(C)=C(C(=O)OCC)C1c1ccccc1/C=C/C(=O)OC(C)(C)C`, the AC50 in test [1] was 35.4 µM (active); in [2] it was 38.6 µM (active); in [3], 43 µM (active); in [4], 39.5 µM (active); in test [5] it was 26.5 µM (active). For the same compound, the call in test [6] and in test [8] was inactive.

As for `O=c1[nH]c(=O)n([C@H]2C[C@H](O)[C@@H](CO)O2)cc1I`, the call in [1], in test [2], in test [3], in test [4], in test [5] and in test [6] was inactive. Besides, the result in test [8] was inactive.

For `CC(C)C[C@@H](NC(=O)[C@@H](O)[C@H](N)Cc1ccccc1)C(=O)O`, the compound was classed as inactive in test [1], in test [2], in [3], in [4], in test [5] and in test [6]. For the same compound, the result in [8] was inactive.

On to `COc1cc(Cc2cnc(N)nc2N)cc(OC)c1OC`, for which the compound was called inactive in [1], in test [2], in test [3], in [4], in test [5] and in [6].

With `CCOc1nc2cccc(C(=O)O)c2n1Cc1ccc(-c2ccccc2-c2nn[nH]n2)cc1`, the AC50 in test [1] was 21.9 µM (active); in test [2], 28.7 µM (active); in test [3] it was 35.8 µM (active); in test [4], 43.3 µM (active); in test [5] it was 44.3 µM (active); in test [6], 38.2 µM (active). In addition, the outcome in test [8] was inactive.

Consider `O=C(c1ccc(O)cc1)c1ccc(Cl)cc1`, for which the compound was classed as inactive in test [1], in [3] and in [6]. Also, the AC50 is 70.5 µM (active) in [2], 80 µM (active) in [4], 74.9 µM (active) in test [5] and 86.9 µM (active) in [8].

Regarding `C=CC(=O)OCCOc1ccccc1`, the result in test [1], in test [2], in test [3], in test [4], in [5] and in test [6] was inactive. Moreover, the outcome in test [8] was inactive.

Turning to `C[N+](C)(C)CC(O)CC(=O)[O-]` (stereo unspecified), the outcome in test [1], in test [2], in test [3], in test [4], in test [5] and in test [6] was inactive. Moreover, the outcome in test [8] was inactive.

As to `NC(=O)c1ccc([N+](=O)[O-])cc1`, the compound was classed as inactive in test [1], in test [2], in test [3], in test [4], in [5] and in test [6].

In the case of `COc1cc(NS(=O)(=O)c2ccc(N)cc2)nc(OC)n1`, the result in [1], in [2], in test [3], in [4], in [5] and in test [6] was inactive. In test [8], the result was inactive.

On to `C=C(C)c1ccccc1`, for which the compound was called inactive in test [1], in [2], in test [3], in [4], in test [5] and in test [6]. Also, the result in test [8] was inactive.

As to `CC=C1[C@H]2C=C(C)C[C@]1(N)c1ccc(=O)[nH]c1C2`, the compound was classed as inactive in test [1], in test [2], in test [3], in test [4], in [5] and in test [6].

As for `CCCCCCCCCCCCCCCCCC(=O)[O][Al]`, the outcome in test [1], in test [2], in test [3], in test [4], in test [5] and in test [6] was inactive. For the same compound, in test [8], the outcome was inactive.

Consider `C=C1[C@@H]2CC[C@@H](C2)C1(C)C`, for which the compound was classed as inactive in [1], in [2], in [3], in [4], in test [5] and in test [6]. Moreover, the result in [8] was inactive.
